Test results as given in PubChem BioAssay (Tox21).
Inconclusive results are not listed. Activity calls are given as the source filed them. Calls come from the whole dose curve; as a rule, active = well fitted curve in the direction sought with a large enough effect in the repeat runs; inconclusive = weak or mixed curves; inactive = no such curve, though single readings can be large; an effect the other way counts as inactive or inconclusive.

Legend:
[1] = qHTS RealTime-Glo MT Cell Viability Assay in HepG2 cells - 40 hour (AID 1224870); note: nearly all actives have a fitted effect of over 50% in size
In short: (§1)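 HepG2 cells mixed with RealTime-Glo MT reagents (NanoLuc plus cell-permeant prosubstrate) were seeded at 600 cells/well, incubated 5 h at 37 C/5% CO2, then pinned with compounds in DMSO; nonlytic luminescence tracked viability during 40 h treatment.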

[2] = A CellTox Green Cytotoxicity Assay to monitor cytotoxicity in HEK293 cells - 40 hour (AID 1224871); note: nearly all actives have a fitted effect of over 45% in size
In short: (§2)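 Seeding of HEK293 cells together with cytotoxicity dye preceded a 5 h incubation at 37 C/5% CO2. Test compounds in DMSO were then added and fluorescence monitored across 40 h.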

[3] = qHTS RealTime-Glo MT Cell Viability Assay in HEK293 cells - 16 hour (AID 1224872); note: top concentration of the series differs between compounds; nearly all actives have a fitted effect of over 50% in size
In short: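 Nonlytic real-time viability readout: viable cells convert prosubstrate to NanoLuc substrate, giving luminescence proportional to live cell number. HEK293, 600 cells/well, compound added after 5 h, continuous culture at 37 C.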

[4] = qHTS RealTime-Glo MT Cell Viability Assay in HepG2 cells - 8 hour (AID 1224873); note: nearly all actives have a fitted effect of over 55% in size
In short: as §1

[5] = qHTS RealTime-Glo MT Cell Viability Assay in HEK293 cells - 40 hour (AID 1224874); details: RealTime-Glo luminescence; max response: hits give low values; note: nearly all actives have a fitted effect of over 50% in size
In short: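 Tox21 screen in HEK293 using RealTime-Glo MT chemistry, with cells and reagent co-dispensed. Luminescence proportional to viable cell number was captured at intervals during 40 h compound exposure at 37 C.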

[6] = A CellTox Green Cytotoxicity Assay to monitor cytotoxicity in HEK293 cells - 24 hour (AID 1224875); note: series mostly up to about 77 µM; nearly all actives have a fitted effect of over 45% in size
In short: as §2

[7] = A CellTox Green Cytotoxicity Assay to monitor cytotoxicity in HepG2 cells - 16 hour (AID 1224876); note: nearly all actives have a fitted effect of over 45% in size
In short: (§3)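 Nonlytic assay: viable cells exclude the dye, so fluorescence scales with cell death. HepG2 at 600 cells/well, compounds added after 5 h, signal read across 40 h.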

[8] = qHTS RealTime-Glo MT Cell Viability Assay in HepG2 cells - 32 hour (AID 1224877); note: nearly all actives have a fitted effect of over 55% in size
In short: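 Luminescence read-out: viable HepG2 cells reduce a prosubstrate to a NanoLuc substrate, giving a signal proportional to live cell number. Reads taken at 0, 8, 16, 24, 32 and 40 h of compound exposure at 37 C.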

[9] = A CellTox Green Cytotoxicity Assay to monitor cytotoxicity in HepG2 cells - 24 hour (AID 1224878); note: nearly all actives have a fitted effect of over 45% in size
In short: as §3

[10] = A CellTox Green Cytotoxicity Assay to monitor cytotoxicity in HepG2 cells - 40 hour (AID 1224879); note: nearly all actives have a fitted effect of over 40% in size
In short: as §3
% is set by controls: 0 for no effect and ±100 for the full control effect.

CCCCNC1CC(C)(C)NC(C)(C)C1
inactive: outcome [1] | Potency [2] | Potency [3] | outcome [4] | max response [5] 10.4% | outcome [6] | outcome [7] | outcome [8] | outcome [9] | Potency [10]

O=C1CC(c2ccc(Cl)cc2)CC(=O)N1
inactive: outcome [1] | Potency [2] | Potency [3] | outcome [4] | max response [5] -1.95% | outcome [6] | outcome [7] | outcome [8] | outcome [9] | Potency [10]

COc1cc(C(=S)N2CCOCC2)cc(OC)c1OC
inactive: outcome [1] | Potency [2] | Potency [3] | outcome [4] | max response [5] 4.79% | outcome [6] | outcome [7] | outcome [8] | outcome [9] | Potency [10]

C[C@H](CCC(=O)O)[C@H]1CC[C@H]2[C@@H]3C(=O)C[C@@H]4CC(=O)CC[C@]4(C)[C@H]3CC(=O)[C@]12C
inactive: outcome [1] | Potency [2] | Potency [3] | outcome [4] | max response [5] 4.35% | outcome [6] | outcome [7] | outcome [8] | outcome [9] | Potency [10]

CC1(CO)CN(c2ccccc2)NC1=O (stereo not given)
inactive: outcome [1] | Potency [2] | Potency [3] | outcome [4] | max response [5] -10.7% | outcome [6] | outcome [7] | outcome [8] | outcome [9] | Potency [10]

CCOC(=O)c1ccc(OC(=O)CCCCCN=C(N)N)cc1
inactive: outcome [1] | Potency [2] | Potency [3] | outcome [4] | max response [5] -15.8% | outcome [6] | outcome [7] | outcome [8] | outcome [9] | Potency [10]

O=S(=O)(O)CCN1CCN(CCO)CC1
inactive: outcome [1] | Potency [2] | Potency [3] | outcome [4] | max response [5] -3.48% | outcome [6] | outcome [7] | outcome [8] | outcome [9] | Potency [10]

CCOC(=O)CC(=O)c1ccccc1
inactive: outcome [1] | Potency [2] | Potency [3] | outcome [4] | max response [5] 10.1% | outcome [6] | outcome [7] | outcome [8] | outcome [9] | Potency [10]

C=C(C)C(=O)OCC(C)(C)COC(=O)C(=C)C
inactive: outcome [1] | Potency [2] | Potency [3] | outcome [4] | max response [5] 2.01% | outcome [6] | outcome [7] | outcome [8] | outcome [9] | Potency [10]

Oc1cn2c(n1)Nc1ccc(Cl)c(Cl)c1C2
inactive: activity change, negative = cytotoxic [1] -4.5% [at 15.8 µM] | cytotoxicity increase [2] 2.17% [at 15.8 µM] | activity change, negative = cytotoxicity [3] 6.18% [at 15.8 µM] | viability change, negative = cytotoxic [4] -0.13% [at 15.8 µM] | max response [5] 10.9% | activity change [6] -3.58% [at 15.8 µM] | cytotoxicity increase [7] -4.2% [at 15.8 µM] | activity change, negative = cytotoxic [8] -1.97% [at 15.8 µM] | cytotoxicity [9] -5.44% [at 15.8 µM] | cytotoxicity increase [10] -8.09% [at 15.8 µM]

BrCCCCCBr
inactive: outcome [1] | Potency [2] | Potency [3] | outcome [4] | max response [5] 19.9% | outcome [6] | outcome [7] | outcome [8] | outcome [9] | Potency [10]

COCCc1ccc(OCC2CO2)cc1 (stereo not given)
inactive: outcome [1] | Potency [2] | Potency [3] | outcome [4] | max response [5] 13.1% | outcome [6] | outcome [7] | outcome [8] | outcome [9] | Potency [10]

CC1(C)S[C@@H]2[C@H](N=CN3CCCCCC3)C(=O)N2[C@H]1C(=O)O
inactive: outcome [1] | Potency [2] | Potency [3] | outcome [4] | max response [5] 6.57% | outcome [6] | outcome [7] | outcome [8] | outcome [9] | Potency [10]

O=C(NCC(O)CO)c1c(I)c(C(=O)NCC(O)CO)c(I)c(N(CCO)C(=O)CO)c1I (stereo not given)
inactive: outcome [1] | Potency [2] | Potency [3] | outcome [4] | max response [5] 8.98% | outcome [6] | outcome [7] | outcome [8] | outcome [9] | Potency [10]

C[C@@H](Oc1ccc(CNC(=O)c2cccnc2Oc2ccc3c(c2)OCO3)c(F)c1)C(=O)O
inactive: outcome [1] | Potency [2] | Potency [3] | outcome [4] | max response [5] 9.55% | outcome [6] | outcome [7] | outcome [8] | outcome [9] | Potency [10]

CCCOC(OCCC)OCCC
inactive: outcome [1] | Potency [2] | Potency [3] | outcome [4] | max response [5] 6.14% | outcome [6] | outcome [7] | outcome [8] | outcome [9] | Potency [10]

O=C(O)c1ccc(Cl)cc1Cl
inactive: outcome [1] | Potency [2] | Potency [3] | outcome [4] | max response [5] 7.46% | outcome [6] | outcome [7] | outcome [8] | outcome [9] | Potency [10]

CCCCCCCCC1CCC(=O)O1 (stereo not given)
inactive: outcome [1] | Potency [2] | Potency [3] | outcome [4] | max response [5] -1.86% | outcome [6] | outcome [7] | outcome [8] | outcome [9] | Potency [10]

CN(C)C(=O)CNC(=O)Cc1ccccc1
inactive: outcome [1] | Potency [2] | Potency [3] | outcome [4] | max response [5] 4.97% | outcome [6] | outcome [7] | outcome [8] | outcome [9] | Potency [10]

CCCCOC(=O)c1ccccc1
inactive: outcome [1] | Potency [2] | Potency [3] | outcome [4] | max response [5] 4.16% | outcome [6] | outcome [7] | outcome [8] | outcome [9] | Potency [10]

CC(C)C[C@H](NC(=O)CNC(=O)[C@H](Cc1ccc(O)cc1)NC(=O)[C@H](CO)NC(=O)[C@H](Cc1c[nH]c2ccccc12)NC(=O)[C@H](Cc1cnc[nH]1)NC(=O)[C@@H]1CCC(=O)N1)C(=O)N[C@@H](CCCN=C(N)N)C(=O)N1CCC[C@H]1C(=O)NCC(N)=O (stereo in doubt)
inactive: outcome [1] | Potency [2] | Potency [3] | outcome [4] | max response [5] 12.8% | outcome [6] | outcome [7] | outcome [8] | outcome [9] | Potency [10]

O=C1c2ccccc2C(=O)C1c1ccccc1
inactive: outcome [1] | Potency [2] | Potency [3] | outcome [4] | max response [5] 3.3% | outcome [6] | outcome [7] | outcome [8] | outcome [9] | Potency [10]
